Source: PubChem BioAssay
TEAD-YAP inh = TEAD-YAP interaction inhibition; HEK-TIYL cells, TEAD-Gal4/YAP UAS-luciferase luminescence; inhibition, % at 9.12 µM; hit rate 1.4% among 640,000; AID 1259422; in the data active = inhibition above about 32%
GPR151 activ = human GPR151 activation; Q8TDV0; PathHunter beta-arrestin GPR151 cells, luminescence; activation, % at 11.2 µM; hit rate 1% among 650,000; in the data active = activation above about 4.9%
Target sequence (Q8TDV0 whole entry, looked up): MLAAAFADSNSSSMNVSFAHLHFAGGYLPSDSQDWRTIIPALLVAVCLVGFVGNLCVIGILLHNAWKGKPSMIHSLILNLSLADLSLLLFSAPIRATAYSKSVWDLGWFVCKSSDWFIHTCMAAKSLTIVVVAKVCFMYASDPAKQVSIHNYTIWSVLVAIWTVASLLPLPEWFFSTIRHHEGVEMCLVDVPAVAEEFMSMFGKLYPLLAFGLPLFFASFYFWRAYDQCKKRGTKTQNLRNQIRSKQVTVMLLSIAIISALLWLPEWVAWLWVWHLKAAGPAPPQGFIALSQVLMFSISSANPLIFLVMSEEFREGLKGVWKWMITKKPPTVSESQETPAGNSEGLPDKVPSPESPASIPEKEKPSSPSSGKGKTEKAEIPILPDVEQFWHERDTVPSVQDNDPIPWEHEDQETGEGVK
FBW7 act = activators of human E3 ligase FBW7; normalized activity (activation), % at 26.1 µM; AID 1259310; hit rate 0.13% among 650,000; AlphaScreen FBW7–phospho-cyclin E peptide binding, activator screen; in the data active = normalized activity above about 1.9%;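 note: purified mutant Fbw7 with reduced substrate affinity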
MITF inh = human MITF inhibition, primary screen; O75030; AlphaScreen MITF homodimerization, bead proximity signal; inhibition, % at 2.6 µM; hit rate 0.91% among 650,000; AID 1259374; in the data active = inhibition above about 50%
Large screens that a line does not name were inactive. The list is not random: actives were taken first. Their share in the collection is about 3.4%.

O=C1C(c2ccc(F)cc2)N(C2CCCC2)C(=O)CN1C1CCCCC1 (configuration not stated)	none
CCc1ccc2oc(-c3ccc(C)c(N)c3)nc2c1	TEAD-YAP inh 43
C/C(=C\C(=O)c1cccnc1)Nc1ccc(Cl)c(Br)c1	none
Cn1c(-c2cccc([N+](=O)[O-])c2)cnc1NCc1cccc(O)c1	none
CC(=O)Nc1ccc(Nc2cc(C)nc(Nc3nccc4ccccc34)n2)cc1	TEAD-YAP inh 65
Cc1ccc(Nc2ccc(NC(=O)c3c(F)cccc3Cl)cc2)nn1	none
CCOc1cc(/C=C2\SC(N)=NC2=O)ccc1OCC(=O)NCc1ccccc1	TEAD-YAP inh 32
CC(C)(C)c1nnc2sc(SCC(=O)Nc3ccccc3)nn2c1=O	none
CCOC(=O)C1=C(N)n2c(s/c(=C/c3ccccc3)c2=O)=C(C(=O)OCC)C1c1ccccc1 (configuration not stated)	none
OC1(c2ccc(OC(F)F)cc2)CSC(=Nc2cccnc2)N1C1CC1 (configuration not stated)	TEAD-YAP inh 42
Cc1occc1C(=O)N/N=C/c1cc(Br)ccc1O	TEAD-YAP inh 47
CC(=O)c1cccc(NC(=O)CSc2nnc3c4ccccc4n(CCc4ccccc4)c3n2)c1	TEAD-YAP inh 40
COCCCNC(=S)NNC(=O)CCC(=O)Nc1ccc(C)c(C)c1	none
CCOC(=O)c1c(C)oc2ccc(OCC(=O)OCc3ccccc3)cc12	none
O=c1cnnc(N/N=C/c2c(O)ccc3ccccc23)[nH]1	TEAD-YAP inh 88, MITF inh 117
Cc1cc(C)c(S(=O)(=O)Nc2cccc(C)c2C)c(C)c1	none
COc1ccccc1N1CCN(c2c3c(nc4ncnn24)CCC3)CC1	none
CC(=O)c1ccc(OCC(=O)Nc2nccs2)cc1	TEAD-YAP inh 55
Cc1nc2sccn2c1C(=O)N1CCCC1	none
CN(C)c1ccc(C2NC(=S)NC3=C2N2CCC3CC2)cc1 (configuration not stated)	none
O=C(Nc1ccc2c(c1)OCCO2)c1ccc(F)cc1	TEAD-YAP inh 43
Cc1ccc(/C=C2/SC(=S)N(CO)C2=O)o1	MITF inh 85
CC(=O)NC1=NC(=O)/C(=C/c2cc(C)n(-c3cccc(C(=O)O)c3)c2C)S1	MITF inh 75
Oc1cccc(-c2cnn3c(NCCc4cccnc4)ccnc23)c1	TEAD-YAP inh 89
Cc1c(/C=N\NC(=O)OC(C)(C)C)c2ccccc2n1C	none
CCOc1ccc(/C=N\NC(=O)c2ccccn2)cc1	TEAD-YAP inh 36
CCOC(=O)Cc1csc(NC(=O)c2cc3nc(-c4ccc(Cl)cc4)cc(C(F)(F)F)n3n2)n1	none
CCc1ccc(OCC(=O)N/N=C/c2ccccc2O)cc1	none
O=C(Nc1noc2ccccc12)c1c(F)cccc1F	TEAD-YAP inh 57.2
O=C(NCc1cccnc1)C1CCN(c2ccc(NC3CCN(Cc4ccccc4)CC3)nn2)CC1	none
O=C(NCc1ccccc1F)C1CN(c2nc3ccccc3s2)C1	none
Cc1ccc(-c2nnc(Nc3ccccc3)c3ccccc23)cc1S(=O)(=O)N1CCOCC1	none
CCCCNC(=O)CCN1C(=O)c2ccccc2S1(=O)=O	none
c1ccc(OCCNc2nc(N3CCOCC3)nc3c2ncn3-c2ccccc2)cc1	none
O=C(COc1ccccc1)Nc1ccccn1	none
CCCNc1nc(Nc2nccc3ccccc23)nc2c1ncn2-c1ccccc1	none
c1csc(-c2cn3nc4c(nc3n2)CCCC4)c1	TEAD-YAP inh 34
CCCNc1ccc2ncc(-c3cccc(C(N)=O)c3)n2n1	TEAD-YAP inh 33
CC(C)(C)OC(=O)N1CCC(c2nc(-c3nc4ccc(-c5ccncc5)cc4[nH]3)cs2)CC1	TEAD-YAP inh 94
CN(C)c1ccc(/C=C/c2cc[n+](C)c3ccccc23)cc1	TEAD-YAP inh 91.7
Cc1sc2ncnc(N/N=C/c3ccccn3)c2c1C	TEAD-YAP inh 92
O=C(N/N=C/c1cc(Br)ccc1O)c1ccc(O)cc1O	TEAD-YAP inh 72
O=c1cc2oc3cc(O)c(O)cc3c(-c3ccc([N+](=O)[O-])o3)c-2cc1O	MITF inh 105.9
Cc1ccc2c(c1)cc1c(=O)n(CC(=O)N3CCN(c4ccccn4)CC3)nc(C)n12	none
COC(=O)c1cccc(NC(=O)c2ccc[n+](C)c2)c1	none
O=C(CCCc1ccccc1)Nc1cccc(N2CCC(NC3CCOCC3)CC2)c1	none
Cc1cc(C(=O)COC(=O)/C=C/c2ccco2)c(C)n1Cc1cccs1	none
Cc1csc(-c2cnn3c(N4CCN(C)CC4)ccnc23)c1	TEAD-YAP inh 32
Cc1ccc2nc(-c3cc(N)ccc3Cl)oc2c1	none
CCOC(=O)N1CCC(n2c(SCC(=O)Nc3ccc(C)cc3)nc3ccccc3c2=O)CC1	TEAD-YAP inh 55
CCOc1ccc(S(=O)(=O)Nc2cc3c(C(=O)OCc4ccccc4)c(C)oc3c3ccccc23)cc1	none
Cn1cnnc1-c1ccc(Nc2nccc(-c3cncc(N4CCOCC4)c3)n2)cc1	TEAD-YAP inh 33
CCOc1ccc(/C=C2\C(=O)ON=C2c2ccc(Cl)cc2)cc1	MITF inh 59.3
COc1cc(S(=O)(=O)N2CCCc3ccccc32)ccc1Cl	TEAD-YAP inh 58
Cc1cn2c(=O)c(C(=O)N(C)CC(=O)N(C)C)cnc2s1	none
N=C1C(c2nc3ccccc3s2)=C(O)CN1/N=C/C=O	none
CCN(CC)CCN1C(=O)c2cccc3c(Cl)ccc(c23)C1=O	TEAD-YAP inh 70.5
COc1cccc(CN2CCN(c3ncccn3)CC2)c1	none
O=C(Nc1ccc(O)cc1)c1scc2c1CCCC2	TEAD-YAP inh 68
Cc1ccc(C(=O)Nc2ccc(C)c(C)c2)cc1	TEAD-YAP inh 67.1
Fc1ccc(C2=CC(c3ccc(Cl)cc3)n3nnnc3N2)cc1 (configuration not stated)	none
COc1ccc(CNC(=O)c2ccc3c(c2)CC(c2nc4ccc(-c5ccnc(N)n5)cc4[nH]2)CO3)cc1 (configuration not stated)	FBW7 act 7.5
CN(C)CCN(C(=O)CCl)C1CCS(=O)(=O)C1 (configuration not stated)	none
